# Data reported in PubChem BioAssay (NCATS).
# Inconclusive results are not listed. The source made the active and inactive calls. Unless noted, calls come from the whole dose curve; as a rule, active = well fitted curve in the direction sought with a large enough effect; inconclusive = small, poorly fitted or top-dose-only effect, or another doubt; inactive = no such curve, though single readings can be large; an effect the other way counts as inactive or inconclusive.
# Experiments:
# [1] = AP1 Signaling Pathway (AID 357; active = well fitted curve in either direction with a large enough effect, not every such curve was filed as active; note: % is set by controls: 0 for no effect and ±100 for the full control effect); conditions: ME-180 AP-1-bla reporter, EGF-induced, beta-lactamase ratio, 5 h; at 7.69 µM (top of the series) unless noted
# How it was run: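 Titration-series screen for positive or negative modulators of EC50 EGF-induced signaling in ME-180 cells carrying an AP-1-driven beta-lactamase reporter. After 5 hours at 37 degrees Celsius, CCF4 460nm/530nm emission ratio gave %Activity; AC50 values derived.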
# [2] = biological target: Cytochrome P450 1A2 (Homo sapiens) (UniProt P05177); assay: p450-cyp1a2 (AID 410; calls by dose curve; note: potency is the fitted concentration of half-maximal effect;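 for activity change, negative = inhibition: -100% = full effect of reference inhibitor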)
# Chain of Cytochrome P450 1A2 (Homo sapiens) (P05177 whole entry, looked up): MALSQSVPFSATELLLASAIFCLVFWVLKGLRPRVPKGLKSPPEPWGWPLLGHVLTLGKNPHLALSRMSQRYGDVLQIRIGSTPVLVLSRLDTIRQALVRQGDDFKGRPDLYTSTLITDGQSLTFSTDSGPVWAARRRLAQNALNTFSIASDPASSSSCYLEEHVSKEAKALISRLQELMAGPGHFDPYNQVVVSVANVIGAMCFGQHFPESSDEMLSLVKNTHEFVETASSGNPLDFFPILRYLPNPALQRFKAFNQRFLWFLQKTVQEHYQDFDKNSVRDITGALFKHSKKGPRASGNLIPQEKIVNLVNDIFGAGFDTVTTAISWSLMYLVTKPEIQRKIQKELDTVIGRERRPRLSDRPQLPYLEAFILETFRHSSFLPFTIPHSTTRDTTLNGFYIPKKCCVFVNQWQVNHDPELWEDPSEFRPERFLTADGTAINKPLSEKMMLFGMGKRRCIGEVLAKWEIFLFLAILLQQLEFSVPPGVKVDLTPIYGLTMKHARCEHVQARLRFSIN
# How it was run: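 Human CYP1A2 (20nM) demethylated Luciferin-ME at its Km (100uM) in 100mM KPO4. After 10 min compound preincubation, NADPH regeneration ran the reaction 60 min at room temperature. Luciferin was read by luminescence, normalized to 57 uM furafylline.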
# [3] = NFAT Signaling Pathway (AID 444; active = well fitted curve in either direction with a large enough effect, not every such curve was filed as active;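 note: carbachol stimulus at about its EC50 of 1 µM final; % is set by controls: 0 for no effect and ±100 for the full control effect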); conditions: Jurkat NFAT-bla M1, carbachol, beta-lactamase ratio, 5 h; at 7.69 µM (top of the series) unless noted
# How it was run: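 Jurkat cells with NFAT-driven β-lactamase reporter and co-expressed M1 receptor, stimulated with carbachol (final 1 uM, ~EC50), compound titration, 5 h at 37 °C. CCF4 loaded 1 h at RT; 460/530 nm ratio gave %activity and AC50.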
# [4] = Stat Signaling Pathway (AID 446; active = well fitted curve in either direction with a large enough effect, not every such curve was filed as active;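 note: ME-180 cervical cancer cells given 40 pM IL-6 alongside compound; SIE-controlled beta-lactamase reporter measured as 460/530 nm FRET emission ratio; % is set by controls: 0 for no effect and ±100 for the full control effect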); conditions: ME-180 (cervical carcinoma) SIE beta-lactamase reporter, IL-6 stimulated, 5 h; at 7.69 µM (top of the series) unless noted
# How it was run: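 IL-6/STAT signaling read in ME-180 cells via an SIE beta-lactamase reporter. Stimulus was 40 pM IL-6 (its AC50) for 5 hrs, so both activation and inhibition register.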
# [5] = biological target: Glucocorticoid receptor (Homo sapiens) (UniProt P04150); assay: GR-GFP Redistribution (AID 450;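 active = compounds whose dose series gives a full or clear partial fitted curve of increased nuclear translocation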; note: potency is the fitted concentration of half-maximal effect); conditions: U2OS GR-GFP nuclear translocation, laser cytometry, 2 h
# Chain of Glucocorticoid receptor (Homo sapiens) (P04150 whole entry, looked up, the tested form may be a part): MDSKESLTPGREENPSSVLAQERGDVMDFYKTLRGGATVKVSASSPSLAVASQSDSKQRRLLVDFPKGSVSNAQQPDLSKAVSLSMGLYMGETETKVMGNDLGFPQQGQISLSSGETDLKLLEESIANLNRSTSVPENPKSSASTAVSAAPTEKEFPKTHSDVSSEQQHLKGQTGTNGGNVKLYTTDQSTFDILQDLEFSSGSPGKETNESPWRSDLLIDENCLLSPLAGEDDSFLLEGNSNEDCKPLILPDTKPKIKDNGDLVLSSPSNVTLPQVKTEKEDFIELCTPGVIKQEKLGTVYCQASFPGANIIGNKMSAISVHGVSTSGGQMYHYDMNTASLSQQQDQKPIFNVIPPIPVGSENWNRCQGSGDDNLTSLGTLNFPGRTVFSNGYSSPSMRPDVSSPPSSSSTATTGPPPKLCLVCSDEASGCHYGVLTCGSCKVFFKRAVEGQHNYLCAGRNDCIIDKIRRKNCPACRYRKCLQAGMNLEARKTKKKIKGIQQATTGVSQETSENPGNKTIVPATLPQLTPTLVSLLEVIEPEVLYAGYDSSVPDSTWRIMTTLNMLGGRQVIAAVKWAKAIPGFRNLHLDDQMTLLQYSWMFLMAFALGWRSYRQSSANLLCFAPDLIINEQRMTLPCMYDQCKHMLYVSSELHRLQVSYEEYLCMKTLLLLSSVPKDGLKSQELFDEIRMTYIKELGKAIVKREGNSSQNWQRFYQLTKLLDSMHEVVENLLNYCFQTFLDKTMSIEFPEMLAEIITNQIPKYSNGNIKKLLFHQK
# [6] = biological target: Glucocorticoid receptor (Homo sapiens) (UniProt P04150); assay: GR-EFC Redistribution (AID 451; calls by dose curve; note: potency is the fitted concentration of half-maximal effect); conditions: CHO-K1 GR-EFC translocation, beta-gal luminescence, 2 h
# How it was run: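 CHO-K1 cells expressing nuclear EA and GR-ED fragments of b-gal; compounds titrated up to 46 uM final, 2 h at 37 C. GR nuclear translocation read as complemented b-gal luminescence after 1 h RT detection.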
# [7] = biological target: Mitogen-activated protein kinase 10 (Mus musculus) (UniProt Q61831); assay: JNK3 AlphaScreen Assay (AID 530; active = well fitted curve in either direction with a large enough effect, not every such curve was filed as active;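 note: kinase came from lysate of stimulated human HepG2 cells; signal reports phosphorylation of biotinylated GST-cJun 1-79 at Ser73 with 10 µM ATP; % is set by controls: 0 for no effect and ±100 for the full control effect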)
# How it was run: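 qHTS format: compounds tested as titrations against IL-1beta/TNF-alpha-activated HepG2 lysate JNK3 with biotin-GST-cJun substrate and 10 uM ATP at room temperature. Loss of anti-phospho-cJun AlphaScreen signal indicates inhibition.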
# [8] = biological target: Cytochrome P450 3A4 (Homo sapiens) (UniProt P08684); assay: qHTS Assay for Activators of Cytochrome P450 3A4 (AID 885); note: nearly all actives have a fitted effect of over 65% in size
# Chain of Cytochrome P450 3A4 (Homo sapiens) (P08684 whole entry, looked up): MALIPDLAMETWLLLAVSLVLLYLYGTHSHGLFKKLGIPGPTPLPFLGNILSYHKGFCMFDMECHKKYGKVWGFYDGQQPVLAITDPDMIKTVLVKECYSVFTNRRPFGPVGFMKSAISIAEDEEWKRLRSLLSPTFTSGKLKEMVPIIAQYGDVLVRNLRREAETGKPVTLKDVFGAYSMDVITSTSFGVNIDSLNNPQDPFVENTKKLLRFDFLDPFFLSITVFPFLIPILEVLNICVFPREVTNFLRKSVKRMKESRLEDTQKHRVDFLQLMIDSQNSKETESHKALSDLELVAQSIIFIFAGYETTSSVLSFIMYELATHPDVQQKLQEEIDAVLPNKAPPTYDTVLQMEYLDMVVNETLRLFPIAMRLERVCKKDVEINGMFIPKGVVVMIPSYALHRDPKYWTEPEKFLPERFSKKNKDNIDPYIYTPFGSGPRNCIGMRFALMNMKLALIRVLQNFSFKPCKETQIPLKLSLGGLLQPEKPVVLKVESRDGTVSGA
# How it was run: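 Quantitative HTS format: compounds preincubated with 20nM human CYP3A4 and Luciferin-PPXE substrate at KM, reaction started by NADPH regeneration, stopped after 60 min, luciferase luminescence read 20 min later.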
# [9] = Confirmation and Secondary Assay for Modulators of Hemoglobin Beta Chain Splicing at IVS2 654 locus (AID 910);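 note: HeLa cells stably carrying EGFP split by mutant beta-globin IVS2-654 intron; % of control where 0% means no effect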
# How it was run: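 HeLa cells stably expressing EGFP interrupted by β-globin IVS2-654 intron, seeded overnight in Opti-MEM/2% FCS, then treated 2 days at 37 °C. Restored splicing read as total peak GFP intensity per well by laser scanning cytometry (488 nm excitation, 500–520 nm emission); 500 nM antisense PNA as control.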
# [10] = Confirmation and Secondary Assay for Modulators of Hemoglobin Beta Chain Splicing at IVS2 705 locus (AID 930);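 note: HeLa cells stably expressing the EGFP-705 splicing reporter; GFP fluorescence per well restored by corrected splicing of the IVS2-705 intron in EGFP; % of control where 0% means no effect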
# How it was run: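 HeLa IVS2-705 EGFP reporter cells, 500/well, compound 2 d at 37C; correct splicing yields fluorescent EGFP. Control: 500 nM antisense PNA. Read-out: total peak GFP intensity.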
# [11] = qHTS Assay for Lipid Storage Modulators (AID 1519; calls by dose curve); conditions: Drosophila S3 cells, BODIPY lipid droplet/cell ratio, laser cytometry, cells loaded with oleic acid; for activity change, negative = inhibition: at 57.5 µM (top of the series)
# How it was run: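 Cells seeded at 5,000 per well were treated with compounds over a concentration series and loaded with oleic acid (400 uM, as added). Lipid droplet fluorescence (488 nm excitation, 500-530 nm channel) was read by laser-scanning cytometry and normalized to 20 uM Triacsin C.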
# [12] = biological target: Ubiquitin carboxyl-terminal hydrolase 1 (Homo sapiens) (UniProt O94782); assay: Inhibitors of USP1/UAF1: Pilot qHTS (AID 504865); note: nearly all actives have a fitted effect of over 35% in size; note: potency is the fitted concentration of half-maximal effect
# Chain of Ubiquitin carboxyl-terminal hydrolase 1 (Homo sapiens) (O94782 whole entry, looked up): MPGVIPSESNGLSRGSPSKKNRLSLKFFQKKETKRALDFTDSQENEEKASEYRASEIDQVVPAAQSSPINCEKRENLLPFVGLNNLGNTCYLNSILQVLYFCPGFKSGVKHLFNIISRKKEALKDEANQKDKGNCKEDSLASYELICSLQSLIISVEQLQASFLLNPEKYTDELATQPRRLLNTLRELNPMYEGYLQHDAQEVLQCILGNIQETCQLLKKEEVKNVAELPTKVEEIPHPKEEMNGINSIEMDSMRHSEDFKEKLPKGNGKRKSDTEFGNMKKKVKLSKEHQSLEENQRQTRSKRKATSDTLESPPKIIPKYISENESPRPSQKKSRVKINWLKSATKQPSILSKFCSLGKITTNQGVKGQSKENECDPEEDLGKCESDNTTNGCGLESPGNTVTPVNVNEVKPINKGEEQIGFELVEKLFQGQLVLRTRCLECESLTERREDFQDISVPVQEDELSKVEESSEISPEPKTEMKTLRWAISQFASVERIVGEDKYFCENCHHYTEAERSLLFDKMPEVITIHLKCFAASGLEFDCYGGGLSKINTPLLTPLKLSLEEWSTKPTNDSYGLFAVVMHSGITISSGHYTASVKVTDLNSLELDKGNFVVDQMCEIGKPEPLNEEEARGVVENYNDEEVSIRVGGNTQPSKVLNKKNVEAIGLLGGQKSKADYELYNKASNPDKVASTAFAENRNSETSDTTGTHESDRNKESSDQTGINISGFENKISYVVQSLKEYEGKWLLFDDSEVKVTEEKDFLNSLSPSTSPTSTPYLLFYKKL
# How it was run: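 In 50mM HEPES pH 7.8 containing 0.5mM EDTA, 1mM TCEP, 0.1 mg/ml BSA and 0.01% Tween-20, 1nM USP1/UAF1 is exposed to compound for 15 min, then Ub-Rho (150nM final) is added and fluorescence is read over time.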
# [13] = Primary qHTS for small molecule stabilizers of the endoplasmic reticulum resident proteome: Secreted ER Calcium Modulated Protein (SERCaMP) assay (AID 1508630); note: % is set by controls: 0 for no effect and ±100 for the full control effect
# How it was run: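 GLuc-SERCaMP-expressing SH-SY5Y cells, pretreated 16 h with compound, are challenged with thapsigargin to empty ER calcium stores; after 4 h, coelenterazine is added directly to the medium and luminescence is imaged.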
# [14] = biological target: Lysosomal acid glucosylceramidase (Homo sapiens) (UniProt P04062); assay: Glucocerebrosidase-p2 (AID 348; in the data active = potency below about 10 µM; note: potency is the fitted concentration of half-maximal effect); conditions: purified GBA, blue fluorogenic substrate, 40 min
# Chain of Lysosomal acid glucosylceramidase (Homo sapiens) (P04062 whole entry, looked up): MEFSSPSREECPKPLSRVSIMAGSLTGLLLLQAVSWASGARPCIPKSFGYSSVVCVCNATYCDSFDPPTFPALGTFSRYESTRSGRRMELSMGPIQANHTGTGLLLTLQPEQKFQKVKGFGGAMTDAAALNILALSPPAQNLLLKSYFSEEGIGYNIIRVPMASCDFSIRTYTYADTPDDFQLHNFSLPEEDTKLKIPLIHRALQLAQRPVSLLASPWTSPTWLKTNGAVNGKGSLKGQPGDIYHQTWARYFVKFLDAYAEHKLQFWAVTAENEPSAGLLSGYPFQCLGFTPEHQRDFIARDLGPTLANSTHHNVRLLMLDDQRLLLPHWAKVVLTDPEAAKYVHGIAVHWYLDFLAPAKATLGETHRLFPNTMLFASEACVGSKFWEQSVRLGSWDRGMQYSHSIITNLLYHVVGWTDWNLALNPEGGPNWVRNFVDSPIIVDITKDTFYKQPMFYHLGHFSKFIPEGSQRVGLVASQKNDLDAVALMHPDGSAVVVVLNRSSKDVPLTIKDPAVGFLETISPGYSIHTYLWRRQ
# How it was run: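 Compounds titrated from 0.6 nM upwards against 0.2 nM enzyme in pH 5.9 citric acid/KH2PO4, taurocholate, tween-20; blue fluorogenic substrate 80 uM, 40 min room temperature, stopped and read Ex 365/Em 440 for AC50.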
# [15] = biological target: 3',5'-cyclic-AMP phosphodiesterase 4B (Homo sapiens) (UniProt Q07343); assay: qHTS Assay for Inhibitors of PDE-IV (AID 607; active = well fitted activation curve with a large enough effect in the main read-out, with a control signal flat, not every such curve was filed as active; note: % of control where 0% means no effect)
# Chain of 3',5'-cyclic-AMP phosphodiesterase 4B (Homo sapiens) (Q07343 whole entry, looked up): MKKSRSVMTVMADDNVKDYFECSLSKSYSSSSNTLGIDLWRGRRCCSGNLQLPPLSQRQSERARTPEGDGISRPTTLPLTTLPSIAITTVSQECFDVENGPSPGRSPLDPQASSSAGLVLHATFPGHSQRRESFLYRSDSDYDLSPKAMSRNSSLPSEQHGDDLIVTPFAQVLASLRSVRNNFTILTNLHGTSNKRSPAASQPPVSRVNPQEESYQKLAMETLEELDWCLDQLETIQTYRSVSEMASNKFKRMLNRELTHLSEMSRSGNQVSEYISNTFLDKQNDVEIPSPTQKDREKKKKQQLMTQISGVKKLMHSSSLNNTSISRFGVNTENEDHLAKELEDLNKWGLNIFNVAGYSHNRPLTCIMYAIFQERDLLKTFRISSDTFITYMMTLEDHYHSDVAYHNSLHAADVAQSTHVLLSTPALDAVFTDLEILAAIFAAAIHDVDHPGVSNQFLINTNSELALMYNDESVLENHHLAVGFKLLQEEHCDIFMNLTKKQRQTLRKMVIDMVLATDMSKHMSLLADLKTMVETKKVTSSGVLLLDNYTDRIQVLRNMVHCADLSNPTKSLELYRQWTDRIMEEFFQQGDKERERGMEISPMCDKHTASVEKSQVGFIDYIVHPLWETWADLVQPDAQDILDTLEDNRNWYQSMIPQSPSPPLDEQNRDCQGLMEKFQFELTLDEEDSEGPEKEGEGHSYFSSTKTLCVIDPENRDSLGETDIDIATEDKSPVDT
# How it was run: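 Live HEK293 cells with a modified cyclic nucleotide-gated (CNG) channel report intracellular cAMP via membrane-potential dye fluorescence (ex 535/em 590 nm). Endogenous PDE-IV was targeted. Compounds were tested at up to 22.9 uM final; RO 20-1724 100 uM served as control.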
# [16] = biological target: Cytochrome P450 2C9 (Homo sapiens) (UniProt P11712); assay: qHTS Assay for Inhibitors and Substrates of Cytochrome P450 2C9 (AID 883); note: % is set by controls: 0 for no effect and ±100 for the full control effect; nearly all actives have a fitted effect of over 60% in size
# Chain of Cytochrome P450 2C9 (Homo sapiens) (P11712 whole entry, looked up): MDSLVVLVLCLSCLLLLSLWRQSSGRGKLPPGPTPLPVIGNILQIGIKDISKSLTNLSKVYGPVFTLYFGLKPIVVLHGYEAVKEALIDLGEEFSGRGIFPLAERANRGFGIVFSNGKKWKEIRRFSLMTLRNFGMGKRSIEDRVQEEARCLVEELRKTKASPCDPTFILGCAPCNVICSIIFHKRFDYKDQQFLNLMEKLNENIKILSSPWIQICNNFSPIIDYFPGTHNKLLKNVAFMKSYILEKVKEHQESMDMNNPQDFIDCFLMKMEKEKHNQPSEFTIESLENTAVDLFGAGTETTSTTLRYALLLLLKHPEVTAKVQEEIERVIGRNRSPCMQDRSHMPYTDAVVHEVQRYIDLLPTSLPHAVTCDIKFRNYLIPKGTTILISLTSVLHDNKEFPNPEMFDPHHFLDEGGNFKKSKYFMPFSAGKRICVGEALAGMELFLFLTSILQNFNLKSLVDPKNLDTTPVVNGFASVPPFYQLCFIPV
# How it was run: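 Human CYP2C9 (10nM) with Luciferin-H at 100uM (its KM) in 25mM KPO4; compound preincubated 10 min at 37C, then NADPH regeneration for 60 min at 37C. Luciferin read by luminescence after detection reagent; normalized to 57uM sulphaphenazole as full inhibition.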
# [17] = biological target: Cytochrome P450 3A4 (Homo sapiens) (UniProt P08684); assay: qHTS Assay for Inhibitors and Substrates of Cytochrome P450 3A4 (AID 884); note: % is set by controls: 0 for no effect and ±100 for the full control effect; nearly all actives have a fitted effect of over 50% in size
# How it was run: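 20 nM human CYP3A4 with 25 uM Luciferin-PPXE (at KM) in 200 mM KPO4, preincubated 10 min with compound; NADPH regeneration started a 60 min RT reaction. Luciferin detected by luminescence, normalized to 57 uM ketoconazole as full inhibition.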
# [18] = biological target: Cytochrome P450 2D6 (Homo sapiens) (UniProt P10635); assay: qHTS Assay for Inhibitors and Substrates of Cytochrome P450 2D6 (AID 891); note: nearly all actives have a fitted effect of over 60% in size; note: potency is the fitted concentration of half-maximal effect
# Chain of Cytochrome P450 2D6 (Homo sapiens) (P10635 whole entry, looked up): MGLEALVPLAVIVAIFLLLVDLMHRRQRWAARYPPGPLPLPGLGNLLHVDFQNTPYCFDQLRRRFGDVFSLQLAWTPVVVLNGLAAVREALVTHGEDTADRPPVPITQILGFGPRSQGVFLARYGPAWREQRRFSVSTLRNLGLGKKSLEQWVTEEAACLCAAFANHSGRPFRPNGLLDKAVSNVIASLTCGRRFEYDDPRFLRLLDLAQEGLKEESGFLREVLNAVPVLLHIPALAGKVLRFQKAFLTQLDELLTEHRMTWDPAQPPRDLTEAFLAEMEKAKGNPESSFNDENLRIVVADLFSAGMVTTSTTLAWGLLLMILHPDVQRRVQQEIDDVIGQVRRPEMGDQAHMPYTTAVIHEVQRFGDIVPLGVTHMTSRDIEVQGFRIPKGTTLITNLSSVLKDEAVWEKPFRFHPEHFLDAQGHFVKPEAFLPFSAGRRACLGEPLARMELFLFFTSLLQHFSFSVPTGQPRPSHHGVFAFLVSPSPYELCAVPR
# How it was run: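 Human CYP2D6 (5 nM) with 30 uM Luciferin-ME EGE (at Km) in 100 mM KPO4, compound preincubated 10 min, then NADPH regeneration system for 60 min at room temperature. Luciferin read by luminescence; normalized to 1.43 uM quinidine.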
# [19] = biological target: Cytochrome P450 2C19 (Homo sapiens) (UniProt P33261); assay: qHTS Assay for Inhibitors and Substrates of Cytochrome P450 2C19 (AID 899); note: % is set by controls: 0 for no effect and ±100 for the full control effect; nearly all actives have a fitted effect of over 60% in size
# How it was run: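 5 nM human CYP2C19 with 10uM Luciferin-H EGE (at KM) in 50mM KPO4, compound preincubated 10 min at 37C, then NADPH regeneration for 60 min at 37C. Luciferin read by luminescence after detection reagent; normalized to 57uM ketoconazole as full inhibition.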
# [20] = measured here: cell count channel max response
# [21] = measured here: lipid channel max response
smiles,measurement,setting,value
O=C(O)C1CCN(c2ncnc3ccc(-c4ccccc4C(F)(F)F)cc23)CC1,"activity change, negative = inhibition",[1],-20.1% (inactive)
same,Potency,[2],inactive
same,"activity change, negative = inhibition",[3],6.97% (inactive)
same,"activity, negative = inhibition",[4],-9.2% (inactive)
same,Potency,[5],> 46 µM (inactive)
same,Potency,[6],> 46 µM (inactive)
same,outcome,[7],inactive
same,Potency,[8],inactive
same,outcome,[9],inactive
same,outcome,[10],inactive
same,"activity change, negative = inhibition",[11],4.82% (inactive)
same,max response,[11]; [20],14.4%
same,max response,[11]; [21],20.7%
same,Potency,[12],inactive
same,Potency,[13],inactive
CNc1ccnc(-c2ccccc2C(F)(F)F)n1,Potency,[14],> 11.4 µM (inactive)
same,"activity change, negative = inhibition",[1],1.92% (inactive)
same,Potency,[2],12.6 µM (active)
same,"activity, negative = inhibition",[4],-22.6% (inactive)
same,Potency,[5],> 46 µM (inactive)
same,Potency,[6],> 46 µM (inactive)
same,outcome,[7],inactive
same,Potency,[15],inactive
same,Potency,[8],inactive
same,outcome,[9],inactive
same,outcome,[10],inactive
same,"activity change, negative = inhibition",[11],4.06% (inactive)
same,max response,[11]; [20],2.06%
same,max response,[11]; [21],6.45%
same,Potency,[12],inactive
same,Potency,[13],inactive
Cc1noc(C)c1C(=O)N1CCC2(CC1)CCN(c1cccc(-c3ccccc3)c1)CC2,Potency,[14],> 11.4 µM (inactive)
same,"activity change, negative = inhibition",[1],-13.8% (inactive)
same,Potency,[2],inactive
same,Potency,[6],> 46 µM (inactive)
same,outcome,[7],inactive
same,Potency,[15],inactive
same,Potency,[16],inactive
same,Potency,[17],inactive
same,Potency,[18],inactive
same,Potency,[19],inactive
same,"activity change, negative = inhibition",[11],-7.36% (inactive)
same,max response,[11]; [20],-11.4%
same,max response,[11]; [21],-15.8%
same,Potency,[13],inactive
N#Cc1ccccc1-c1ccc2ncnc(N3CCNCC3)c2c1,"activity change, negative = inhibition",[1],6.5% (inactive)
same,Potency,[2],3.98 µM (active)
same,"activity change, negative = inhibition",[3],17.9% (inactive)
same,"activity, negative = inhibition",[4],2.26% (inactive)
same,Potency,[5],> 46 µM (inactive)
same,Potency,[6],> 46 µM (inactive)
same,outcome,[7],inactive
same,Potency,[15],inactive
same,outcome,[9],inactive
same,outcome,[10],inactive
same,"activity change, negative = inhibition",[11],7.44% (inactive)
same,max response,[11]; [20],18.9%
same,max response,[11]; [21],26.9%
same,Potency,[12],inactive
same,Potency,[13],inactive
COc1ccccc1CN1CC[C@@]2(CCCN(C(=O)c3cccc(F)c3)C2)C1,Potency,[14],> 11.4 µM (inactive)
same,"activity change, negative = inhibition",[1],-14.6% (inactive)
same,"activity change, negative = inhibition",[3],-10.9% (inactive)
same,"activity, negative = inhibition",[4],10.2% (inactive)
same,Potency,[6],> 46 µM (inactive)
same,outcome,[7],inactive
same,Potency,[15],inactive
same,"activity change, negative = inhibition",[11],5.1% (inactive)
same,max response,[11]; [20],15.7%
same,max response,[11]; [21],25%
same,Potency,[13],inactive
c1cncc(CNc2nc(-c3ccoc3)nc3ccccc23)c1,Potency,[14],> 11.4 µM (inactive)
same,"activity change, negative = inhibition",[1],1.41% (inactive)
same,Potency,[2],0.398 µM (active)
same,"activity, negative = inhibition",[4],-4.87% (inactive)
same,Potency,[5],> 46 µM (inactive)
same,Potency,[6],> 46 µM (inactive)
same,outcome,[7],inactive
same,Potency,[8],inactive
same,Potency,[18],5.01 µM (active)
same,outcome,[9],inactive
same,outcome,[10],inactive
same,"activity change, negative = inhibition",[11],12.2% (inactive)
same,max response,[11]; [20],2.22%
same,max response,[11]; [21],16.5%
same,Potency,[12],44.7 µM (active)
same,Potency,[13],inactive
